# Measured values as given in PubChem BioAssay (Tox21).
# A number with no mark means an inactive call. Inconclusive results are not listed. Where a call stands in place of a potency, no number is given. The source made the active and inactive calls. Unless noted, the call rests on the fitted dose curve; in most records, active means well fitted curve in the direction sought with a large enough effect in the repeat runs; inconclusive means weak or mixed curves; inactive means no such curve, though single readings can be large; an effect the other way counts as inactive or inconclusive.
# Key:
# [1] = molecular target: Thyrotropin receptor (Homo sapiens) (UniProt P16473); experiment: qHTS assay to identify small molecule agonists of the thyroid stimulating hormone receptor (TSHR) signaling pathway (AID 1224843; calls by dose curve; further: nearly all actives have a fitted effect of over 45% in size; further: potency means the concentration at half of the fitted maximal effect)
# In short: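 Using 15 concentrations per compound in triplicate, cAMP production was monitored in TSHR-HEK293 cells after 30 min compound incubation at RT; HTRF reagents followed, with fluorescence intensity recorded after 1 h.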
# [2] = qHTS assay to identify small molecule agonists of H2AX (AID 1224845; active means well fitted activation curve with a large enough effect in the signal ratio in the repeat runs, not every such curve was filed as active; the % refers to the signal ratio)
# In short: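 Wild-type CHO-K1 cells plated overnight, then exposed 3 hr at 37C to compounds at 15 concentrations (0.76% DMSO). Lysed, then HTRF anti-pH2AX(S139)-cryptate/anti-H2AX-d2 detection after 24 hr at room temperature; emissions 665 and 620 nm.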
# [3] = qHTS assay to identify small molecule agonists of H2AX - cell viability counter screen (AID 1224847; calls by dose curve; further: nearly all actives have a fitted effect of over 30% in size; further: potency means the concentration at half of the fitted maximal effect)
# In short: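 CHO-K1 wt, 1000 cells/well, o/n 37C; cpds 15 conc, 3 h 37C, 0.76% DMSO; CellTiter-Glo, 30 min RT, luminescence.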
# [4] = qHTS assay to identify small molecule antagonists of the estrogen related receptor (ERR) signaling pathway from Tox21 library (AID 1224848); further: nearly all actives have a fitted effect of over 50% in size; further: potency means the concentration at half of the fitted maximal effect
# In short: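 Tox21 10K compounds in DMSO tested for ERR pathway antagonism in NTP's ERR cell line; 18 h, 37 C exposure; ONE-Glo luminescence.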
# [5] = qHTS assay to identify small molecule agonists of the estrogen related receptor (ERR) signaling pathway from Tox21 library (AID 1224849; calls by dose curve; further: nearly all actives have a fitted effect of over 15% in size); details: ERR reporter cell line, ONE-Glo luciferase, 18 h; at 92.4 µM (top of the series) unless noted
# In short: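 Cells carrying the ERR reporter were plated and allowed to settle for 6 h, exposed to library compounds for 18 h at 37 C, then lysed with ONE-Glo and luminescence measured.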
# [6] = qHTS RealTime-Glo MT Cell Viability Assay in HepG2 cells - 24 hour (AID 1224867); further: nearly all actives have a fitted effect of over 50% in size
# In short: (§1)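 HepG2 suspension premixed with RealTime-Glo reagents is plated at 600 cells per well and left 5 h at 37 C/5% CO2. Compounds in DMSO then go in, and bioluminescence reflecting viable cell number is recorded over 40 h.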
# [7] = qHTS RealTime-Glo MT Cell Viability Assay in HEK293 cells - 32 hour (AID 1224868); further: nearly all actives have a fitted effect of over 50% in size; further: potency means the concentration at half of the fitted maximal effect
# In short: (§2)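 Reads taken at 0, 8, 16, 24, 32 and 40 h from the same wells. HEK293 cells (600/well) carried RealTime-Glo reagents from seeding, with compound added after a 5 h settle at 37 C.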
# [8] = A CellTox Green Cytotoxicity Assay to monitor cytotoxicity in HEK293 cells - 0 hour (AID 1224869); further: nearly all actives have a fitted effect of over 50% in size
# In short: (§3)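 Cells (HEK293, 600/well) and dye reagent are dispensed together. After 5 h at 37 C, 23 nL compound is pinned in. Plates stay at 37 C for 40 h with fluorescence read at 0h, 8h, 16h, 24h, 32h and 40h.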
# [9] = qHTS RealTime-Glo MT Cell Viability Assay in HepG2 cells - 40 hour (AID 1224870); further: nearly all actives have a fitted effect of over 50% in size
# In short: (§4)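 HepG2 cells mixed with RealTime-Glo MT reagents (NanoLuc plus cell-permeant prosubstrate) were seeded at 600 cells/well, incubated 5 h at 37 C/5% CO2, then pinned with compounds in DMSO; nonlytic luminescence tracked viability during 40 h treatment.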
# [10] = A CellTox Green Cytotoxicity Assay to monitor cytotoxicity in HEK293 cells - 40 hour (AID 1224871); further: nearly all actives have a fitted effect of over 45% in size; further: potency means the concentration at half of the fitted maximal effect
# In short: as §3
# [11] = qHTS RealTime-Glo MT Cell Viability Assay in HEK293 cells - 16 hour (AID 1224872); further: nearly all actives have a fitted effect of over 50% in size; further: potency means the concentration at half of the fitted maximal effect
# In short: as §2
# [12] = qHTS RealTime-Glo MT Cell Viability Assay in HepG2 cells - 8 hour (AID 1224873); further: nearly all actives have a fitted effect of over 55% in size
# In short: as §4
# [13] = qHTS RealTime-Glo MT Cell Viability Assay in HEK293 cells - 40 hour (AID 1224874); details: RealTime-Glo luminescence; max response: stronger effect = lower value; further: nearly all actives have a fitted effect of over 50% in size; further: potency means the concentration at half of the fitted maximal effect
# In short: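 Real-time viability in HEK293: signal arises when living cells convert a prosubstrate for NanoLuc in the medium, so luminescence tracks viable cell number. Compound (23 nL, DMSO) added 5 h post-seeding; kinetic reads at 0–40 h, 37 C.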
# [14] = A CellTox Green Cytotoxicity Assay to monitor cytotoxicity in HEK293 cells - 24 hour (AID 1224875); further: nearly all actives have a fitted effect of over 45% in size; further: potency means the concentration at half of the fitted maximal effect
# In short: as §3
# [15] = A CellTox Green Cytotoxicity Assay to monitor cytotoxicity in HepG2 cells - 16 hour (AID 1224876); further: nearly all actives have a fitted effect of over 45% in size
# In short: (§5)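 Cells and non-lytic dye reagent are dispensed together (600 HepG2 cells/well) and incubated 5 h before DMSO compound transfer. Kinetic fluorescence is then recorded in the same wells during 40 h at 37 C.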
# [16] = qHTS RealTime-Glo MT Cell Viability Assay in HepG2 cells - 32 hour (AID 1224877); further: nearly all actives have a fitted effect of over 55% in size
# In short: as §1
# [17] = A CellTox Green Cytotoxicity Assay to monitor cytotoxicity in HepG2 cells - 24 hour (AID 1224878); further: nearly all actives have a fitted effect of over 45% in size
# In short: as §5
# [18] = A CellTox Green Cytotoxicity Assay to monitor cytotoxicity in HepG2 cells - 40 hour (AID 1224879); further: nearly all actives have a fitted effect of over 40% in size; further: potency means the concentration at half of the fitted maximal effect
# In short: as §5
# [19] = qHTS assay to identify small molecule agonists of the hypoxia (HIF-1) signaling pathway (AID 1224846; active means well fitted activation curve with a large enough effect in the signal ratio in the repeat runs, not every such curve was filed as active; the % refers to the signal ratio)
# In short: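 Compounds from the Tox21 10K library, dissolved in DMSO, are tested for induction of a hypoxia response element–controlled beta-lactamase reporter in ME-180 cells. Exposure lasts 17 hrs at 37C after a 5 hr settling period, followed by CCF4-AM FRET substrate.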
# [20] = qHTS assay to identify small molecule agonists of the hypoxia (HIF-1) signaling pathway - cell viability counter screen (AID 1224844; calls by dose curve; further: nearly all actives have a fitted effect of over 50% in size; further: potency means the concentration at half of the fitted maximal effect)
# In short: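 Cytotoxicity was measured in parallel with the HRE-driven beta-lactamase readout: after 17 hrs of compound exposure at 37C, HRE-bla ME-180 cells received CellTiter-Glo and luminescence was recorded 30 min later.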
# Sequence of Thyrotropin receptor (Homo sapiens) (P16473 whole entry, looked up): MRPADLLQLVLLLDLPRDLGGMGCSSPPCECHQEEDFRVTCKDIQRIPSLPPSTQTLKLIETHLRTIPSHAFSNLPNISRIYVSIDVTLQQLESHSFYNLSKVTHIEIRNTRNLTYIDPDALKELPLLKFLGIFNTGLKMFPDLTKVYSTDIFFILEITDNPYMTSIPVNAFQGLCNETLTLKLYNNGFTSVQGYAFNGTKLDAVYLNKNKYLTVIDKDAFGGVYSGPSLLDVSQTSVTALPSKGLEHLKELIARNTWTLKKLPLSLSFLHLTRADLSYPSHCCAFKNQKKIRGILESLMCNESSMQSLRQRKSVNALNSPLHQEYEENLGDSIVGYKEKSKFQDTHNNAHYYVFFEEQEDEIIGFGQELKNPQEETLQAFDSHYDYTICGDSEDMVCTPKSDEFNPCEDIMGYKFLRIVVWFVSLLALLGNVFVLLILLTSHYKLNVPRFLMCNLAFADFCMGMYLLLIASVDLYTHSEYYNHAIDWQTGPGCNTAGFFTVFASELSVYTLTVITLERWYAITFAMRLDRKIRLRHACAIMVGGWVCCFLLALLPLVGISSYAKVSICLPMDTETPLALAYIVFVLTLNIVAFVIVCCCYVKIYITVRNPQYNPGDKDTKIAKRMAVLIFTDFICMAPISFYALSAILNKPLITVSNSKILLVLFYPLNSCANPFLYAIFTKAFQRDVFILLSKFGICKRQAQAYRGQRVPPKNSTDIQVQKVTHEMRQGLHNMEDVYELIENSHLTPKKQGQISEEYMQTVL
smiles,measurement,setting,value
CC1Sc2c(C(=O)O)c(=O)c3cc(F)c(N4CCNCC4)cc3n21 (configuration not stated),Potency,[1],inactive
same,Potency,[2],inactive
same,Potency,[3],inactive
same,Potency,[4],inactive
same,"activity change, positive = activation",[5],11.7% [at 42.5 µM]
same,Potency,[6],inactive
same,Potency,[7],inactive
same,Potency,[8],inactive
same,Potency,[9],inactive
same,Potency,[10],inactive
same,Potency,[11],inactive
same,Potency,[12],inactive
same,max response,[13],1.01%
same,Potency,[14],inactive
same,Potency,[15],inactive
same,Potency,[16],inactive
same,Potency,[17],inactive
same,Potency,[18],inactive
CCCCCCC#N,Potency,[1],inactive
same,Potency,[2],inactive
same,outcome,[19],inactive
same,Potency,[3],inactive
same,Potency,[6],inactive
same,Potency,[7],inactive
same,Potency,[8],inactive
same,Potency,[10],inactive
same,Potency,[11],inactive
same,Potency,[12],inactive
same,max response,[13],1.28%
same,Potency,[14],inactive
same,Potency,[15],inactive
same,Potency,[16],inactive
same,Potency,[17],inactive
NC(=O)C(Cl)(Cl)Cl,Potency,[1],inactive
same,Potency,[2],inactive
same,outcome,[19],inactive
same,Potency,[3],inactive
same,Potency,[6],inactive
same,Potency,[7],inactive
same,Potency,[8],inactive
same,Potency,[10],inactive
same,Potency,[11],inactive
same,Potency,[12],inactive
same,max response,[13],16.8%
same,Potency,[14],inactive
same,Potency,[15],inactive
same,Potency,[16],inactive
same,Potency,[17],inactive
same,Potency,[18],inactive
COC(=O)C(C)N(C(=O)Cc1ccccc1)c1c(C)cccc1C (configuration not stated),Potency,[1],27.3 µM (active)
same,Potency,[2],inactive
same,outcome,[19],inactive
same,Potency,[4],30.6 µM (active)
same,"activity change, positive = activation",[5],-38.3%
same,Potency,[6],inactive
same,Potency,[8],inactive
same,Potency,[9],inactive
same,Potency,[10],inactive
same,Potency,[12],inactive
same,Potency,[14],inactive
same,Potency,[15],inactive
same,Potency,[16],inactive
COC(C)(C)CCC[C@H](C)C/C=C/C(C)=C/C(=O)OC(C)C,Potency,[1],inactive
same,outcome,[19],inactive
same,Potency,[3],inactive
same,"activity change, positive = activation",[5],-23.3%
same,Potency,[6],inactive
same,Potency,[7],inactive
same,Potency,[8],inactive
same,Potency,[9],inactive
same,Potency,[11],inactive
same,Potency,[12],inactive
same,max response,[13],-3.6%
same,Potency,[14],inactive
same,Potency,[15],inactive
same,Potency,[16],inactive
same,Potency,[17],inactive
same,Potency,[18],inactive
COP(=S)(OC)Oc1cc(Cl)c(I)cc1Cl,Potency,[1],inactive
same,Potency,[2],inactive
same,outcome,[19],inactive
same,Potency,[6],inactive
same,Potency,[7],inactive
same,Potency,[8],inactive
same,Potency,[9],inactive
same,Potency,[10],inactive
same,Potency,[11],inactive
same,Potency,[12],inactive
same,max response,[13],-19.9%
same,Potency,[14],inactive
same,Potency,[15],inactive
same,Potency,[16],inactive
same,Potency,[17],inactive
O=C1C(Cl)C(CCl)CN1c1cccc(C(F)(F)F)c1 (configuration not stated),Potency,[20],inactive
same,Potency,[2],inactive
same,outcome,[19],inactive
same,"activity change, positive = activation",[5],-29.4%
same,Potency,[6],inactive
same,Potency,[7],24.5 µM (active)
same,Potency,[8],inactive
same,Potency,[9],inactive
same,Potency,[10],inactive
same,Potency,[11],24.5 µM (active)
same,Potency,[12],inactive
same,Potency,[13],24.5 µM (active)
same,Potency,[14],inactive
same,Potency,[15],inactive
same,Potency,[16],inactive
same,Potency,[17],inactive
same,Potency,[18],inactive
O=C(O)C1(c2ccc3c(c2)OC[C@H](Cc2ccc(-c4ccccc4)cc2)[C@H]3O)CCCC1,Potency,[20],17.4 µM (active)
same,Potency,[2],inactive
same,Potency,[3],101 µM (active)
same,Potency,[4],61.1 µM (active)
same,"activity change, positive = activation",[5],-42.3%
same,Potency,[6],inactive
same,Potency,[8],inactive
same,Potency,[9],inactive
same,Potency,[10],34.7 µM (active)
same,Potency,[12],inactive
same,Potency,[14],38.9 µM (active)
same,Potency,[16],inactive
same,Potency,[18],49 µM (active)
C#CCOC(C(=O)OCCN(C)C)(c1ccccc1)c1ccccc1,Potency,[20],inactive
same,Potency,[2],inactive
same,outcome,[19],inactive
same,Potency,[3],inactive
same,Potency,[6],inactive
same,Potency,[7],inactive
same,Potency,[8],inactive
same,Potency,[10],inactive
same,Potency,[11],inactive
same,Potency,[12],inactive
same,max response,[13],-21.3%
same,Potency,[14],inactive
same,Potency,[15],inactive
same,Potency,[16],inactive
same,Potency,[17],inactive
same,Potency,[18],inactive
CCCCOC(=O)c1ccccc1C(=O)OCc1ccccc1,Potency,[20],inactive
same,Potency,[2],inactive
same,outcome,[19],inactive
same,Potency,[4],inactive
same,"activity change, positive = activation",[5],3.01%
same,Potency,[6],inactive
same,Potency,[8],inactive
same,Potency,[9],inactive
same,Potency,[10],inactive
same,Potency,[12],inactive
same,Potency,[14],inactive
same,Potency,[15],inactive
same,Potency,[16],inactive
same,Potency,[17],inactive
same,Potency,[18],inactive
CO/C=C(/C(=O)OC)c1ccccc1COc1cccc(C(F)(F)F)n1,Potency,[20],inactive
same,Potency,[2],inactive
same,outcome,[19],inactive
same,Potency,[3],17.9 µM (active)
same,Potency,[4],0.485 µM (active)
same,"activity change, positive = activation",[5],-45%
same,Potency,[6],inactive
same,Potency,[7],19.5 µM (active)
same,Potency,[8],inactive
same,Potency,[10],3.89 µM (active)
same,Potency,[13],6.16 µM (active)
same,Potency,[14],inactive
same,Potency,[15],inactive
same,Potency,[17],inactive
O=C(OC1CCCCC1)c1ccccc1C(=O)OC1CCCCC1,Potency,[20],inactive
same,Potency,[2],inactive
same,outcome,[19],inactive
same,Potency,[3],106 µM (active)
same,Potency,[6],inactive
same,Potency,[7],inactive
same,Potency,[8],inactive
same,Potency,[9],inactive
same,Potency,[10],inactive
same,Potency,[11],inactive
same,Potency,[12],inactive
same,max response,[13],-29.8%
same,Potency,[14],inactive
same,Potency,[15],inactive
same,Potency,[16],inactive
same,Potency,[17],inactive
same,Potency,[18],inactive
COc1ccc(-c2ccccc2)cc1NNC(=O)OC(C)C,Potency,[20],inactive
same,Potency,[2],inactive
same,Potency,[4],31.9 µM (active)
same,"activity change, positive = activation",[5],-62.9%
same,Potency,[7],51 µM (active)
same,Potency,[8],inactive
same,Potency,[9],inactive
same,Potency,[13],51 µM (active)
same,Potency,[15],inactive
same,Potency,[16],inactive
same,Potency,[17],inactive
same,Potency,[18],inactive
CCCN(CCC)c1c([N+](=O)[O-])cc(S(C)(=O)=O)cc1[N+](=O)[O-],Potency,[20],inactive
same,Potency,[2],inactive
same,outcome,[19],inactive
same,Potency,[3],inactive
same,"activity change, positive = activation",[5],-24.5%
same,Potency,[6],inactive
same,Potency,[7],13.8 µM (active)
same,Potency,[8],inactive
same,Potency,[10],inactive
same,Potency,[11],15.5 µM (active)
same,Potency,[12],inactive
same,Potency,[13],15.5 µM (active)
same,Potency,[14],inactive
same,Potency,[15],inactive
same,Potency,[16],inactive
same,Potency,[17],inactive
same,Potency,[18],inactive
COc1cc(Cl)c(OC)cc1Cl,Potency,[20],inactive
same,Potency,[2],inactive
same,outcome,[19],inactive
same,Potency,[3],inactive
same,Potency,[4],inactive
same,"activity change, positive = activation",[5],0.702%
same,Potency,[6],inactive
same,Potency,[7],inactive
same,Potency,[8],inactive
same,Potency,[9],inactive
same,Potency,[10],inactive
same,Potency,[11],inactive
same,Potency,[12],inactive
same,max response,[13],1.87%
same,Potency,[14],inactive
same,Potency,[15],inactive
same,Potency,[17],inactive
same,Potency,[18],inactive
